The record followed here is PubChem BioAssay (NCATS).

The structures appear in SMILES notation. Several values for one entry are separate records, joined by “and”; a condition that tells them apart may be missing. Identical values can stand only once. Inconclusive results are not listed. Where a structure was tested more than once in an assay, its records may differ in their call. Values without a mark were called inactive. Activity calls are given as the source filed them. Calls follow the shape of the dose curve; as a rule, active = well fitted inhibition curve with a large enough effect; inconclusive = small, poorly fitted or top-dose-only effect; inactive = flat fitted curve, though single readings scatter.

One test deals with CRL-7250. As to the kind of experiment: Cytotoxic Profiling of Annotated Libraries Using Quantitative High-Throughput Screening (AID 1296008). As to max response: % is scaled to controls: 0 for no effect and ±100 for the full control effect. The note with it: Five cell lines viability, CellTiter-Glo ATP luminescence, 48-72 h; max response: stronger effect = lower value. Summed up: (§1)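 Cytotoxicity was measured as CellTiter-Glo ATP luminescence, read after 10 min at room temperature. Compound treatment of the cells lasted 48 or 72 hr at 37 degrees Celsius in a qHTS format.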
(In general: ATP-based viability assays read luminescence as a measure of living cells.)

In the next test the test system is HEK293. The description is as above. The note with it: Five cell lines viability, CellTiter-Glo ATP luminescence, 48-72 h; max response: stronger effect = lower value. The gist of the method:
as §1

Test [1] deals with HaCat. The test is described as above. The note with it: Five cell lines viability, CellTiter-Glo ATP luminescence, 48-72 h; max response: stronger effect = lower value. The gist of the method:
as §1

A further test relates to KB-3-1. Described as above. The conditions noted are these: Five cell lines viability, CellTiter-Glo ATP luminescence, 48-72 h; max response: stronger effect = lower value. Summed up: as §1
For another test, the system named is NIH3T3. The test is described as above. The note with it: Five cell lines viability, CellTiter-Glo ATP luminescence, 48-72 h; max response: stronger effect = lower value. The gist of the method:
as §1

The subject of test [2] is HACAT. As to the kind of experiment: qHTS assay to identify novel small-molecules to repurpose for Merkel cell carcinoma treatment (AID 1296009). The note with it: MCC and control cell lines, CellTiter-Glo viability, 72 h; at 44.8 µM (top of the series) unless noted. The gist of the method: (§2)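 After compound transfer in DMSO, plates were kept 72 hr at 37 degree celsius. Luminescent ATP signal from CellTiter-Glo served as viability measure, normalized against DMSO and no-cell controls.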

The subject of the next test is MCC-13. The test is described as above. The note with it: MCC and control cell lines, CellTiter-Glo viability, 72 h; series mostly up to 46 µM. Summed up: as §2
The subject of the next test is MCC-26. Described as above. The conditions noted are these: MCC and control cell lines, CellTiter-Glo viability, 72 h; series mostly up to 46 µM. Summed up: as §2
For another test, the system named is HEK293T. The description is as above. The conditions noted are these: MCC and control cell lines, CellTiter-Glo viability, 72 h; at 44.8 µM (top of the series) unless noted. Summed up:
as §2

A further test relates to W2. As to the kind of experiment: qHTS profiling for inhibitors of Plasmodium falciparum proliferation (AID 504749). The note with it: P. falciparum in erythrocytes, SYBR Green DNA, 72 h; series mostly up to 28.7 µM. Summed up: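 Three-day growth assay of blood-stage parasites in erythrocytes (0.3% parasitemia, 2.5% hematocrit) at 37 C, 5% CO2, quantified by SYBR Green DNA staining after overnight detergent lysis.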
Also: nearly all actives have a fitted effect of over 60% in size.
Potency is read from the fitted curve at half-maximal effect.

Turning to `Cc1ccc(S(=O)(=O)NC(=O)NN2CC3CCCC3C2)cc1` (stereo unspecified), the compound was called inactive in the test with CRL-7250, with HaCat [1] and in the test on HACAT [2]. The max response was 2.56% in the test with HEK293; 5.5% and -19.7% with KB-3-1; 2.24% and -2.1% in the test on NIH3T3. Further, the Potency entry in the test on MCC-13 and in the test with MCC-26 was “inactive” each time.
`Cc1ccc(C(=O)c2cc(O)c(O)c([N+](=O)[O-])c2)cc1`: the max response in the test on CRL-7250 is -7.14%; with HaCat [1] it was -18.7%; in the test with NIH3T3 it was 1.41%. The compound was classed as inactive in the test on HEK293, in the test on HaCat [1], with HACAT [2] and in the test with HEK293T. Further, the Potency result in the test with MCC-13 and with MCC-26 was “inactive” in each case.
In the case of `COCCCOc1ccnc(CS(=O)c2nc3ccccc3[nH]2)c1C` (stereo unspecified), the Potency in the test on W2 is 1070 nM (active). In addition, the compound was called inactive in the test with CRL-7250, in the test with KB-3-1 and in the test with NIH3T3. The max response in the test on HEK293 is 1.81%; with HaCat [1], -2%; in the test on KB-3-1, -10%; in the test on NIH3T3, -12.1% and 2.17%. In addition, the outcome in the test with HaCat [1] and in the test on HACAT [2] was “inactive; activator” throughout. Further, the Potency result with MCC-13 and in the test with MCC-26 was “inactive” throughout.
Turning to `O=c1c(O)c(-c2ccc(O)cc2O)oc2cc(O)cc(O)c12`, the max response in the test on CRL-7250 is -3.27%; in the test with HEK293, 4.53%; in the test on KB-3-1 it was -10.8%; in the test on NIH3T3 it was -16.7%. The outcome in the test on HaCat [1] and with HACAT [2] was inactive. The Potency result in the test on MCC-13 and in the test on MCC-26 was “inactive” throughout.
With `Clc1ccc2c(N3CCN(CCCN4CCN(c5ccnc6cc(Cl)ccc56)CC4)CC3)ccnc2c1`, the max response in the test with CRL-7250 is -5.75%; in the test with KB-3-1, 3.7%; in the test with NIH3T3, -5.21%. Also, the call in the test on HEK293 and with HaCat [1] was inactive. Further, the outcome in the test with HACAT [2] and with HEK293T was “inactive [at 17.4 µM]” in each case. The Potency entry in the test on MCC-13 and with MCC-26 was “inactive” each time.
For the compound `CC(S)C(=O)NCC(=O)O` (stereo unspecified), the Potency entry with W2, in the test with MCC-13 and with MCC-26 was “inactive” each time. In addition, the call in the test on CRL-7250, in the test on HaCat [1] and with HACAT [2] was inactive. Also, the max response in the test on HEK293 is -0.0067% and -3.71%; in the test with HaCat [1], -2.01%; in the test with NIH3T3, 0.885% and -1.07%.
As for `Cc1cccc(-c2[nH]ncc2-c2ccc3ncccc3n2)n1`, the max response in the test with CRL-7250 is -2.02%; in the test with HEK293 it was -26.8%; with KB-3-1, -11.3%; with NIH3T3, -18.1%. Besides, the compound was called inactive with HaCat [1] and in the test with HACAT [2]. The Potency entry with MCC-13 and in the test on MCC-26 was “inactive” each time.
With `CCCCc1ccc2nc(NC(=O)OC)[nH]c2c1`, the Potency result with W2 is “inactive”. In addition, the Potency was 469 nM (active) and 266 nM (active) in the test on CRL-7250; 14.8 nM (active) and 188 nM (active) with HEK293; 23.5 nM (active) with KB-3-1; 16.6 nM (active) with NIH3T3; 296 nM (active) and 53.1 nM (active) in the test with MCC-13. The max response in the test with HaCat [1] was 3.13%. Also, the outcome with HaCat [1] and in the test on HACAT [2] was inactive.
As to `CC1Cc2ccccc2N1NC(=O)c1ccc(Cl)c(S(N)(=O)=O)c1` (stereo unspecified), the max response with CRL-7250 was -6.14% and 4.23%; with HEK293 it was 0.791% and 0.879%; in the test with HaCat [1], -11.1%; in the test with KB-3-1, -19.1% and -17.8% and -4.71%; in the test with NIH3T3 it was 3.24% and 4.11%. The result in the test with HaCat [1] and in the test with HACAT [2] was inactive. Moreover, the Potency entry with MCC-13 and in the test with MCC-26 was “inactive” each time.
Turning to `Cc1cc(=O)oc2cc(O)ccc12`, the Potency result in the test with W2, with MCC-13 and in the test with MCC-26 was “inactive” each time. The max response in the test on CRL-7250 was 4.43% and 2.39%; with HEK293, 4.56%; in the test with HaCat [1] it was 1.05% and -3.2%; with NIH3T3 it was -7.66% and -0.637%. For the same compound, the call with HEK293 and in the test on HEK293T was inactive.
As for `c1ccc2[nH]c(-c3cscn3)nc2c1`, the Potency result in the test on W2, in the test on MCC-13 and with MCC-26 was “inactive” in each case. Moreover, the max response was -2.24% and 4.16% in the test with CRL-7250; -22.6% and -4.05% with HEK293; -3.12% in the test with HaCat [1]; -14.9% and 2.26% with KB-3-1; 2.11% and -9.05% in the test with NIH3T3. Moreover, the compound was classed as inactive with HaCat [1] and with HACAT [2].
As to `c1cnc2cc3c(cc2n1)C1CNCC3C1`, the max response with CRL-7250 was -23.9% and -2.72%; in the test with HEK293, -2.74% and -10.4%; with HaCat [1] it was 2.53%; with NIH3T3, 4.61%. The compound was classed as inactive in the test on HaCat [1], with NIH3T3 and with HACAT [2]. The Potency entry in the test on MCC-13 and with MCC-26 was “inactive” throughout.
As for `NC(=O)Cc1cccc(C(=O)c2ccccc2)c1N`, the max response was -2.24% and -8.84% in the test with CRL-7250; -0.043% and -1.4% with HEK293; -6.4% in the test with HaCat [1]; -8.75% in the test with KB-3-1; 1.53% and -19% in the test with NIH3T3. For the same compound, the compound was classed as inactive with HaCat [1] and in the test with HACAT [2]. In addition, the Potency result in the test on MCC-13 and in the test on MCC-26 was “inactive” throughout.
Turning to `C[C@@H](c1ncncc1F)[C@](O)(Cn1cncn1)c1ccc(F)cc1F`, the max response in the test with CRL-7250 was -18.6%; with HEK293, -20.1%; in the test on KB-3-1, -4.61%; in the test on NIH3T3 it was -4.26%. Moreover, the compound was called inactive in the test with HaCat [1] and with HACAT [2]. The Potency entry with MCC-13 and with MCC-26 was “inactive” throughout.
`O=C(NOCC1CC1)c1ccc(F)c(F)c1Nc1ccc(I)cc1Cl`: the max response was -12.6% in the test with CRL-7250 and -17.9% with HaCat [1]. Further, the Potency in the test on HEK293 was 18.7 µM (active); with HaCat [1] it was 26600 nM (active). Also, in the test with MCC-26, the Potency entry was “inactive”.
As to `CC1(C)NC(=O)N(c2ccc([N+](=O)[O-])c(C(F)(F)F)c2)C1=O`, the Potency entry with W2, in the test with MCC-13 and in the test with MCC-26 was “inactive” in each case. Besides, the max response with CRL-7250 was -12.3%; in the test on HEK293, -29%; in the test on HaCat [1] it was -0.412%; in the test on KB-3-1, 2.37% and -24.9%; in the test with NIH3T3, -6.23% and -0.388%. The compound was classed as inactive in the test on HaCat [1] and in the test with HACAT [2].
